We go through seven compounds from PubChem BioAssay (NCI).

The structures appear in SMILES notation. About 83,000 compounds went through this panel and 20% of them were active in at least one assay; those are over-represented in the sample as a whole.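 Single-dose data. Exposure time 48 hours. Values below 10 considered active.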 Unmarked numbers belong to inactive results. Active and inactive are the calls of the source.

Some test systems named below: SK-MEL-2 melanoma; EKVX NSCLC; SN12C renal; UO-31 renal; TK-10 renal; ACHN renal; CAKI-1 renal; A498 renal; CCRF-CEM leukemia; MOLT-4 leukemia; SR leukemia; RPMI-8226 leukemia; OVCAR-8 ovarian; OVCAR-5 ovarian; OVCAR-4 ovarian; SK-OV-3 ovarian; IGROV1 ovarian; OVCAR-3 ovarian; HS 578T breast; NCI/ADR-RES ovarian.
What all share (experiment): NCI-60 one-dose screen, 48 h (100 = growth as untreated, 0 = no growth, -100 = all killed)
Common to all, as to conditions: 10 µM unless noted

For `CCN(CC)Cc1cc(Nc2ccnc3cc(Cl)ccc23)ccc1O`, the growth with SK-MEL-2 melanoma was 111%; in the assay with EKVX NSCLC, 68.5%; in the assay on SN12C renal it was 81.9%; with UO-31 renal, 87.1%; with TK-10 renal, 108%; with ACHN renal it was 100%. Also, the growth in the assay on CAKI-1 renal was 88.3%; in the assay with A498 renal, 95.7%; in the assay with CCRF-CEM leukemia, 88.8%; in the assay with MOLT-4 leukemia it was 100%; with SR leukemia, 82.7%; with RPMI-8226 leukemia, 93.3%. Also, the growth was 100% in the assay on OVCAR-8 ovarian; 97.7% in the assay on OVCAR-5 ovarian; 94.4% in the assay with OVCAR-4 ovarian; 116% in the assay with SK-OV-3 ovarian; 88.4% in the assay on IGROV1 ovarian; 88.5% with OVCAR-3 ovarian. Further, the growth is 91.6% in the assay on HS 578T breast and 93.9% with NCI/ADR-RES ovarian.

In the case of `CC1=C2[C@@H](CC1)[C@]1(C)O[C@@](c3ccccc3)(C[C@H]1OC(=O)CO)[C@H]2OC(=O)/C=C/c1ccccc1`, the growth was 91.9% in the assay on SK-MEL-2 melanoma; 83.4% in the assay with EKVX NSCLC; 41.4% with SN12C renal; -8.71% (active) in the assay with UO-31 renal; 111% in the assay with TK-10 renal; 2.46% (active) in the assay with ACHN renal. For the same compound, the growth in the assay with CAKI-1 renal is 72.2%; with A498 renal, -78.1% (active); in the assay on CCRF-CEM leukemia, 77.5%; in the assay with MOLT-4 leukemia, 70.8%; in the assay with SR leukemia it was 68.8%; with RPMI-8226 leukemia, 77.7%. Moreover, the growth in the assay with OVCAR-8 ovarian is 10.3%; in the assay on OVCAR-5 ovarian, 108%; with OVCAR-4 ovarian, 5.56% (active); in the assay on SK-OV-3 ovarian it was 119%; in the assay with IGROV1 ovarian, 108%; with OVCAR-3 ovarian it was 97.6%. Besides, the growth in the assay with HS 578T breast was -10.2% (active); in the assay on NCI/ADR-RES ovarian it was 2.86% (active).

As for `O=C(/C=C/c1cccc(Cl)c1Cl)Nc1ncc(Cc2ccccc2Cl)s1`, the growth in the assay on SK-MEL-2 melanoma was 44.7%; in the assay with EKVX NSCLC, 55.7%; with SN12C renal, 56.9%; in the assay on UO-31 renal it was 44.6%; with TK-10 renal, 84.2%; in the assay on ACHN renal, 46.4%. The growth in the assay on CAKI-1 renal was 48%; in the assay on A498 renal, 39.6%; with CCRF-CEM leukemia, 21.5%; in the assay on MOLT-4 leukemia, 50.6%; in the assay on SR leukemia it was 19.1%; in the assay with RPMI-8226 leukemia, 35.4%. Besides, the growth in the assay with OVCAR-8 ovarian was 73.6%; in the assay on OVCAR-5 ovarian it was 80.1%; with OVCAR-4 ovarian, 70.2%; with SK-OV-3 ovarian it was 70.4%; in the assay with IGROV1 ovarian, 39.3%; with OVCAR-3 ovarian it was 11.3%. The growth with HS 578T breast was 38%; in the assay on NCI/ADR-RES ovarian it was 31%.

For `COc1ccc(C2=CN3CC=CC3CC2=O)cc1` (stereo not given), the growth with SK-MEL-2 melanoma was 96.2%; with EKVX NSCLC, 87.3%; with SN12C renal, 109%; in the assay on UO-31 renal, 103%; in the assay on TK-10 renal it was 82.5%; with ACHN renal it was 102%. In addition, the growth in the assay on CAKI-1 renal was 95.8%; in the assay with A498 renal, 111%; in the assay with CCRF-CEM leukemia it was 106%; in the assay with MOLT-4 leukemia, 96%; with SR leukemia, 94.4%; with RPMI-8226 leukemia it was 104%. In addition, the growth in the assay on OVCAR-8 ovarian is 103%; in the assay on OVCAR-5 ovarian it was 110%; in the assay with OVCAR-4 ovarian, 98.9%; in the assay on SK-OV-3 ovarian, 102%; in the assay with IGROV1 ovarian, 104%; with OVCAR-3 ovarian it was 102%. For the same compound, the growth with HS 578T breast was 104%; with NCI/ADR-RES ovarian, 103%.

On to `Cn1cc(-c2nn3cc(-c4cccs4)nc3s2)c2cc(F)ccc21`, for which the growth with SK-MEL-2 melanoma was 35%; with EKVX NSCLC it was 47.7%; in the assay with SN12C renal, 36%; in the assay on UO-31 renal, 35.8%; in the assay on TK-10 renal it was 53.7%; in the assay on ACHN renal, 43.5%. Moreover, the growth is 27.8% in the assay on CAKI-1 renal; 7.55% (active) with A498 renal; 21.9% with CCRF-CEM leukemia; 22.3% in the assay with MOLT-4 leukemia; 11.8% with SR leukemia; 31.2% with RPMI-8226 leukemia. Also, the growth was 51.4% in the assay on OVCAR-8 ovarian; 42.7% in the assay with OVCAR-5 ovarian; 60.5% in the assay with OVCAR-4 ovarian; 44.9% in the assay on SK-OV-3 ovarian; 35.3% in the assay with IGROV1 ovarian; 5.2% (active) with OVCAR-3 ovarian. In addition, the growth is 1.66% (active) in the assay with HS 578T breast and 21.1% in the assay with NCI/ADR-RES ovarian.

As for `C=C(CNCCc1ccc(O)cc1)[C@@H]1CC[C@]2(CO)CC[C@]3(C)[C@H](CC[C@@H]4[C@@]5(C)CCC(=O)C(C)(C)[C@@H]5CC[C@]43C)[C@@H]12`, the growth in the assay with SK-MEL-2 melanoma was 37.5%; in the assay on EKVX NSCLC, 80%; with SN12C renal, 24.5%; with UO-31 renal, 27.1%; in the assay with TK-10 renal, 67.4%; with ACHN renal, 12.6%. The growth is 58.2% in the assay on CAKI-1 renal; 84.1% in the assay with A498 renal; -9.98% (active) with CCRF-CEM leukemia; 1.2% (active) in the assay with MOLT-4 leukemia; -24.9% (active) with SR leukemia; -12.2% (active) in the assay on RPMI-8226 leukemia. The growth in the assay on OVCAR-8 ovarian is -70.3% (active); with OVCAR-5 ovarian it was 90%; in the assay on OVCAR-4 ovarian it was 58.1%; in the assay on SK-OV-3 ovarian, 92.4%; in the assay with IGROV1 ovarian it was 30.9%; in the assay on OVCAR-3 ovarian, 39.7%. Moreover, the growth in the assay on HS 578T breast was 51.9%; in the assay with NCI/ADR-RES ovarian it was 33%.

For `O=C(O)/C=C/C(=O)Nc1cccc(Cn2nnc3cc(Cl)c(Cl)cc32)c1`, the growth with SK-MEL-2 melanoma was 114%; with EKVX NSCLC it was 94.3%; in the assay with SN12C renal it was 104%; in the assay with UO-31 renal it was 79.5%; with TK-10 renal, 124%; in the assay with ACHN renal it was 97.1%. Further, the growth in the assay with CAKI-1 renal was 95%; in the assay on A498 renal, 108%; in the assay on CCRF-CEM leukemia it was 99.4%; in the assay on MOLT-4 leukemia, 97.1%; in the assay on SR leukemia, 93.8%; with RPMI-8226 leukemia it was 104%. Besides, the growth in the assay on OVCAR-8 ovarian is 99.6%; in the assay on OVCAR-5 ovarian it was 100%; in the assay on OVCAR-4 ovarian it was 108%; in the assay on SK-OV-3 ovarian, 90.1%; in the assay with IGROV1 ovarian, 94.1%; in the assay with OVCAR-3 ovarian, 101%. The growth is 88% with HS 578T breast and 106% in the assay on NCI/ADR-RES ovarian.
